The whole screen tested about 300,000 compounds, of which about 37,000 (12%) were called active. Many of the other results were omitted from the sample, so actives are more common in it than they were. A number with no mark means an inactive call. Cut-off read from the data, not from the text of the source: active = max response mostly above about 13% (no sharp cut-off); inactive = mostly below about 14%.

The assay is described as follows: Cycloheximide Counterscreen for Small Molecule Inhibitors of Shiga Toxin. Note: read at 38.3 µM for the half of the compounds with a filed dose; 0% is about no effect. The following applies: cell reporter, cycloheximide protein synthesis inhibition counterscreen; active compounds read high.
Take `O=S(=O)(NCc1ccco1)c1cnc(Cl)c(Cl)c1`: the max response is -2.82%.

For `Cc1ccc(OCC(=O)Nc2ccc(NC(=O)c3cccs3)cc2)c(C)c1`, the max response was -4.62%.

As for `O=S(=O)(c1ccc2c(c1)OCCCO2)N1CCN(S(=O)(=O)c2c(F)cccc2F)CC1`, the max response is 3.98%.

As to `CCOC(=O)C1(Cc2ccccc2C(F)(F)F)CCN(C(=O)c2cc(C)n(C)n2)CC1`, the max response was 31.4% (active).

For the compound `Cc1cccc(N2CCN(C(=O)CN(C)S(=O)(=O)c3ccc4c(c3)CCC(=O)N4)CC2)c1C`, the max response is -5.43%.

As for `COc1ccc(C(=O)/C=C/Nc2ccccn2)cc1`, the max response is 2.25%.

Take `Cc1ccc(-c2c3c(=O)n(C)c(=O)n(C)c3cn2-c2ccccc2O)cc1`: the max response was 21.5% (active).

On to `N#Cc1cccc(CSc2ncnc(N)n2)c1`, for which the max response is 5.59%.

On to `COc1cc(-c2n[nH]c(=S)n2Cc2ccccc2)cc(OC)c1OC`, for which the max response was -3.31%.

Take `CN(Cc1ccco1)S(=O)(=O)c1nnc(NC(=O)c2ccccc2)s1`: the max response was 26%.

As for `Cc1ccc2c(c1)-c1c(ssc1=S)C(C)(C)N2C(=O)CN1C(=O)c2ccccc2C1=O`, the max response was -4.7%.

On to `Cc1ccccc1NC(=O)CN1C(=O)N/C(=C\c2cccn2-c2cccc(C(=O)O)c2)C1=O`, for which the max response is -9.3%.

For the compound `CCOC(=O)C(=CNNc1ccsc1C(=O)OC)C(=O)OCC`, the max response was 12.1%.

In the case of `Cc1cc(C)c(OCC(=O)N/N=C/c2ccco2)c(C)c1`, the max response was -3.21%.

In the case of `O=C(NC(=S)Nc1ccc2oc(=O)ccc2c1)c1ccc(-c2cccc(Cl)c2Cl)o1`, the max response is 6.87%.

For the compound `O=C(N/N=C/c1ccc(OCc2ccccc2)cc1)c1ccc(O)cc1`, the max response is 18.7%.

Regarding `CC(C)(C)NC(=O)c1cc(NC(=O)c2ccco2)cc(NC(=O)c2ccco2)c1`, the max response is -2.77%.

On to `CC(C)[C@@H](C(=O)O)N(Cc1cccc(CN([C@H](C(=O)O)C(C)C)S(C)(=O)=O)c1)S(C)(=O)=O`, for which the max response was -2.74%.

With `Cc1ccc(-c2nn(C(C)(C)C)c3ncnc(N)c23)cc1`, the max response was -0.92%.

With `O=C(N/C(=C\c1ccc([N+](=O)[O-])cc1)C(=O)N1CCCCC1)c1ccco1`, the max response is -1.29%.

`CC(C)(C)C(=O)OCc1nc(-c2ccc(O)c(O)c2)cs1`: the max response was 5.11%.

As for `O=C(NCC1CC1)C1(C(F)(F)F)C/C(=C\CCO)CCCO1` (centres undefined), the max response was -3.88%.

For `CN1/C(=C\C(=O)c2oc3ccccc3c2N)C(C)(C)c2ccccc21`, the max response is 5.01%.

Consider `Cc1cccc(C)c1NC(=O)CN1C(=O)C(C)Oc2ccccc21` (centres undefined), for which the max response is 1.84%.

As for `CSc1ncc(C(=O)Nc2ccc(C)cc2C)c(C)n1`, the max response was 2.97%.

Regarding `CCOC(=O)c1c(C)n(C)c2ccc(OC)c(NS(=O)(=O)CC)c12`, the max response is 3.73%.

With `Cc1ccc(N2CC(C(=O)NCCS(=O)(=O)N3CCN(c4ccccc4)CC3)CC2=O)cc1` (centres undefined), the max response was 1.37%.

For the compound `COc1cccc(N2CCN(c3ccc4nnc(CCC(=O)N5CCN(C)CC5)n4n3)CC2)c1`, the max response is -3.61%.

Regarding `Cc1cccc(C2c3[nH]c4ccccc4c3CCN2C(=O)c2cc(-c3cccn3C)n[nH]2)n1` (centres undefined), the max response was -3.03%.

Consider `Cc1ccoc1C(=O)Nc1cccc(Oc2ccccc2)c1`, for which the max response was 62.1% (active).

In the case of `CN(c1ccc(C(=O)NCCC2=CCCCC2)cc1)S(C)(=O)=O`, the max response was 35.4% (active).

As to `COc1ccc(NC(=O)c2sc3nc(C)nc(N4CCN(c5ccccn5)CC4)c3c2C)c(OC)c1`, the max response was -5.96%.

For `NC(=O)CC(NC(=O)Cc1cccc2ccccc12)c1ccc(NCc2cc(F)ccc2F)c([N+](=O)[O-])c1` (centres undefined), the max response was -1.72%.

Consider `Oc1ccc(Cl)cc1C1C=C(c2ccc3c(c2)OCO3)NC(c2c(F)cccc2Cl)N1` (centres undefined), for which the max response was 59.8% (active).

In the case of `CCOCCCNCc1cc(Br)ccc1OCC`, the max response was 1.32%.

As for `Cc1cccc(OCC(=O)NCC(=O)N/N=C/c2ccc(N(C)C)cc2)c1`, the max response was 1.69%.

`O=c1c(-c2ccc(Cl)cc2)[n+]([O-])c2ccccc2n1OCc1nc2ccccc2[nH]1`: the max response was 24.8% (active).

Consider `CCCSc1nc2[nH]ncc2c(=O)[nH]1`, for which the max response is -7.37%.

Regarding `Cc1c(C(=O)N2CCOCC2)[nH]c2ccc(OCc3ccccc3)cc12`, the max response was 0.995%.

For `COc1ccccc1-n1cnc2cc(C(=O)NCC3CCCO3)ccc21` (centres undefined), the max response is -2.15%.

As for `COc1ccc(-c2c(NC(=O)c3ccco3)oc3ccc(Cl)cc3c2=O)cc1`, the max response is 1.49%.

`NC(=O)C1CC(=O)N(c2ccc(OCC(=O)NCc3ccccc3)cc2)C1` (centres undefined): the max response was -2.39%.

For `Cc1cc(C(=O)COC(=O)CNC(=O)c2ccc(F)cc2)c(C)n1Cc1ccco1`, the max response was 106% (active).

For `O=S(=O)([N-]c1nc2ccccc2nc1-[n+]1ccc(Cc2ccccc2)cc1)c1ccc(Br)s1`, the max response is 10.5% (active).

Take `COc1cccc(CC2(CO)CCN(Cc3cnc(-c4cccc(C)c4)nc3)CC2)c1`: the max response is 10.3%.

For the compound `CCCNC(=S)N1CCC(NC(=O)c2ccc(OC)cc2)CC1`, the max response was -1.83%.

For `COc1ccc(/C(C)=N\NC(=O)c2ccc(-c3ccccc3)cc2)c(F)c1`, the max response is 0.503%.

Turning to `CCOC(=O)N1CCN(CCC(=O)Nc2ccccc2)CC1`, the max response is -2.64%.

With `COc1cc(OC)cc(-c2nc(=S)n3ccsc3n2)c1`, the max response was -1.36%.

Regarding `COc1ccc(CCNS(=O)(=O)c2cc3c(cc2C)NC(=O)CO3)cc1OC`, the max response was -0.971%.

In the case of `N[C@@H](Cc1c[nH]c2ccccc12)c1nnc(SCc2c(F)cccc2Cl)o1`, the max response was -4%.

Turning to `Cc1c(N=Nc2ccc(N(C)C)cc2)c(=O)n(-c2ccccc2)n1C`, the max response was 24.4% (active).

For `NS(=O)(=O)c1cccnc1Nc1cccc(Cl)c1`, the max response was 5.31%.

In the case of `CC1(C)SC2c3ccccc3C(=O)N2[C@@H]1C(=O)NCc1ccco1` (some centres undefined), the max response is -2.7%.

As for `COc1cc(NC(=O)C2=CC(c3ccc(C)cc3)=NS(=O)(=O)N2C)cc(OC)c1OC`, the max response was -1.64%.

With `COCCCNC(=O)CN1C(=O)CSc2ccc(S(=O)(=O)N3CCOCC3)cc21`, the max response is -0.345%.

In the case of `CC(=O)Oc1ccc2c(c1)C(=O)c1ccccc1C2=O`, the max response is 8.81%.

Regarding `O=C(O)C1CC=CC2CCN(C3CCCCC3)C(=O)C21` (centres undefined), the max response is -7.95%.

As to `COc1ccc(-c2nn(CCC#N)cc2C(=O)O)cc1`, the max response was 0.75%.
